# Experimental data as given in PMC7862700, “An all-to-all approach to the identification of sequence-specific readers for epigenetic DNA modifications on cytosine”.
# What was measured:
# Test in all cases: DAPPL (digital affinity profiling via proximity ligation, sequencing); 10 mM Tris-HCl pH 7.5, 50 mM NaCl, 1 mM DTT, 4% glycerol, room temperature, 30 min; GST-TFs on glutathione beads, 16-mer random dsDNA library, 0.1% formaldehyde crosslink after washing; high values mean tight binding
# Conditions in all cases: protein: recombinant; tags: N-terminal GST; dsDNA, one strand shown
# ELK1 = target: T1, ELK1 (Homo sapiens, UniProt P19419 1-428)
# T1 sequence: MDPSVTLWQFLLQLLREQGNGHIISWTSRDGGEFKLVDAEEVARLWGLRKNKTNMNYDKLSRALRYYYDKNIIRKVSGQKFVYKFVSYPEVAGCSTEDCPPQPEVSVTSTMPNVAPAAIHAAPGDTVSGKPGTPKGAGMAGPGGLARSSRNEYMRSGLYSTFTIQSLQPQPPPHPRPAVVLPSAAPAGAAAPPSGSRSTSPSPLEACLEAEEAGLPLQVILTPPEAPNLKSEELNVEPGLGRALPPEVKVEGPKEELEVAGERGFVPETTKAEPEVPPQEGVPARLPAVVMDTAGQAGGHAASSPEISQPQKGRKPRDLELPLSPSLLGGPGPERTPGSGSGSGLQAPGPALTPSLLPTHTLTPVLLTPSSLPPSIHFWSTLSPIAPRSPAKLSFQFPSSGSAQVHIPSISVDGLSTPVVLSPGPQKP
# Method in brief: (§1)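 Binding signal is each hexamer's read frequency for a factor divided by its frequency in the tag-only sample. The factors were GST-fused human transcription factors from yeast, captured on glutathione beads, DNA-barcoded and pooled with that sample. Pools were incubated with 200 nmole of a random double-stranded 16-mer DNA library in Tris/NaCl/DTT/glycerol buffer at room temperature for 30 min, then washed, crosslinked with 0.1% formaldehyde, proximity-ligated with BsaI/T4 ligase (1 h, 37 °C), PCR-amplified and sequenced on an Illumina NextSeq500.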
# GABPA = target: T2, GABPA (Homo sapiens, UniProt Q06546 1-454)
# T2 sequence: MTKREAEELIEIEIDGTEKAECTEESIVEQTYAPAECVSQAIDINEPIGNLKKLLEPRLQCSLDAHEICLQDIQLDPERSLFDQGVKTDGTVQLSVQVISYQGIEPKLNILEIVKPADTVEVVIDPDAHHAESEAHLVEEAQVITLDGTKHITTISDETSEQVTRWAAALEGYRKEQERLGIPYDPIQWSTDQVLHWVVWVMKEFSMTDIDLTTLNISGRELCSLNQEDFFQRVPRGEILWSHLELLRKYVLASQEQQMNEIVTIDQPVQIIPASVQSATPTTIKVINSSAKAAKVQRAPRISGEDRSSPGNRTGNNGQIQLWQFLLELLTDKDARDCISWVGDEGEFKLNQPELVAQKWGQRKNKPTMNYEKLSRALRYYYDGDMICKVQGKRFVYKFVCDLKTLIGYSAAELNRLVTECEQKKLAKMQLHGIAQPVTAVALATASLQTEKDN
# Method in brief: as §1
# ERG = target: T3, ERG (Homo sapiens, UniProt P11308 1-479)
# T3 sequence: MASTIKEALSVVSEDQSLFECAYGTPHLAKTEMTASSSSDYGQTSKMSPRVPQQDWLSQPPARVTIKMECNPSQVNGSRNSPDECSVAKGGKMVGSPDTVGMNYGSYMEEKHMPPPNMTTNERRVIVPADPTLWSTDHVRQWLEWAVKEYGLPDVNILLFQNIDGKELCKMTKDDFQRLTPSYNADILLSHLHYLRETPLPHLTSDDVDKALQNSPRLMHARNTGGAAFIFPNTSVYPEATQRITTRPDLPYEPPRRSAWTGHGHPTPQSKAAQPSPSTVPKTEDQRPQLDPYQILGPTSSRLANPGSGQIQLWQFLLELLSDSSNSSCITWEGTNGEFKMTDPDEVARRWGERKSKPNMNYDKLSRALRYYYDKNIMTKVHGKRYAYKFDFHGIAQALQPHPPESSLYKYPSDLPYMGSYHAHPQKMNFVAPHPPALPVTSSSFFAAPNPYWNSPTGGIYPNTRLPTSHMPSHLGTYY
# Method in brief: as §1
# EHF = target: T4, EHF (Homo sapiens, UniProt Q9NZC4 1-300)
# T4 sequence: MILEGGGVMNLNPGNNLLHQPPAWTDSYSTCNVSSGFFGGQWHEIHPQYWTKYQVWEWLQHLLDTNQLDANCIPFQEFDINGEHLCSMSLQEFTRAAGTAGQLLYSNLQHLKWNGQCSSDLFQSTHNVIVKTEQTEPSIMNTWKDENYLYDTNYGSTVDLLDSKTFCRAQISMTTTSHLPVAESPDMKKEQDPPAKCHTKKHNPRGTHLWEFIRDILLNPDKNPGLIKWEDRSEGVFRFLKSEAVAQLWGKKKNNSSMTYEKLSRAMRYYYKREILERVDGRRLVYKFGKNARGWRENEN
# Method in brief: as §1
# FEV = target: T5, FEV (Homo sapiens, UniProt Q99581 1-238)
# T5 sequence: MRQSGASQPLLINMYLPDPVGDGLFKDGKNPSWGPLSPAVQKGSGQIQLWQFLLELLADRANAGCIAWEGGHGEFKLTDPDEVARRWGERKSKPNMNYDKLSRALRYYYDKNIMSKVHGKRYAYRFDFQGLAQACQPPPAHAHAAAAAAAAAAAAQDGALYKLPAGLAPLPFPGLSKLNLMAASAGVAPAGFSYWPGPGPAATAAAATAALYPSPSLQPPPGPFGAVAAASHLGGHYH
# Method in brief: as §1
# ETV5 = ETV5 (Homo sapiens, UniProt P41161 1-510)
# Chain of ETV5 (P41161 whole entry): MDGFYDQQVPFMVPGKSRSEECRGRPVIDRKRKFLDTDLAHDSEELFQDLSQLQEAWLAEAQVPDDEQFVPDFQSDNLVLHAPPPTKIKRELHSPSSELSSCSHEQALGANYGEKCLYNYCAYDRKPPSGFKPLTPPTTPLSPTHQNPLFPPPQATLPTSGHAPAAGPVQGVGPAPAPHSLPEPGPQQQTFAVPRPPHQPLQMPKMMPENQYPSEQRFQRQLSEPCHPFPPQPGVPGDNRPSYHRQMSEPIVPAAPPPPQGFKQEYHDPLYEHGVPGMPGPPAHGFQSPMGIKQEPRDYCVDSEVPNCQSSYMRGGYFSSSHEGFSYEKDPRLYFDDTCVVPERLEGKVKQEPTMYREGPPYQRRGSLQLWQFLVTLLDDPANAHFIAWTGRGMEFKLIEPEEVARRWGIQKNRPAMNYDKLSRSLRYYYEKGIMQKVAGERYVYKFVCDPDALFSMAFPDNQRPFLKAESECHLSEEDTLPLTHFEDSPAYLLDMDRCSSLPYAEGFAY
# Method in brief: as §1
# ETS2 = target: T6, ETS2 (Homo sapiens, UniProt P15036 1-469)
# T6 sequence: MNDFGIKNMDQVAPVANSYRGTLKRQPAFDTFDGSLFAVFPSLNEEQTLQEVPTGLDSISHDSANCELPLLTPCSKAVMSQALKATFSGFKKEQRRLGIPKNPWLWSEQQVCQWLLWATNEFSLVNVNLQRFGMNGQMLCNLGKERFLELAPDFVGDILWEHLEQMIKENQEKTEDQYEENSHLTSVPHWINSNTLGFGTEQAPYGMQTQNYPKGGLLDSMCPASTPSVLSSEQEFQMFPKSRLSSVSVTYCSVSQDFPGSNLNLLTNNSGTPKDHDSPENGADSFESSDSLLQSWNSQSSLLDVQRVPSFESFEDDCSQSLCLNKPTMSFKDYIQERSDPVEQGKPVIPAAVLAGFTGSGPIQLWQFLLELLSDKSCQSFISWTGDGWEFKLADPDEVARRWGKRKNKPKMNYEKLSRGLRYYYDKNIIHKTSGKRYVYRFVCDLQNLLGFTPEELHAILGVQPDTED
# Method in brief: as §1
# ETV7 = target: T7, ETV7 (Homo sapiens, UniProt Q9Y603 1-341)
# T7 sequence: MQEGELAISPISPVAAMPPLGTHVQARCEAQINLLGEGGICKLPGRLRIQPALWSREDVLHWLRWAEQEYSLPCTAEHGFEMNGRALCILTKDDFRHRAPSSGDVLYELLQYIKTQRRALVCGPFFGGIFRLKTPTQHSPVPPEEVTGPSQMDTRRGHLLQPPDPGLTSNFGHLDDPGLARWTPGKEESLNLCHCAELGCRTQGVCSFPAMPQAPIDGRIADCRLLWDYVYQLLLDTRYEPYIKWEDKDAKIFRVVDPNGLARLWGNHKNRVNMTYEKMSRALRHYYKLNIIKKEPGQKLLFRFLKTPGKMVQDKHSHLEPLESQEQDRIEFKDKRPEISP
# Method in brief: as §1
# ETV6 = ETV6 (Homo sapiens, UniProt P41212 1-452)
# Chain of ETV6 (P41212 whole entry): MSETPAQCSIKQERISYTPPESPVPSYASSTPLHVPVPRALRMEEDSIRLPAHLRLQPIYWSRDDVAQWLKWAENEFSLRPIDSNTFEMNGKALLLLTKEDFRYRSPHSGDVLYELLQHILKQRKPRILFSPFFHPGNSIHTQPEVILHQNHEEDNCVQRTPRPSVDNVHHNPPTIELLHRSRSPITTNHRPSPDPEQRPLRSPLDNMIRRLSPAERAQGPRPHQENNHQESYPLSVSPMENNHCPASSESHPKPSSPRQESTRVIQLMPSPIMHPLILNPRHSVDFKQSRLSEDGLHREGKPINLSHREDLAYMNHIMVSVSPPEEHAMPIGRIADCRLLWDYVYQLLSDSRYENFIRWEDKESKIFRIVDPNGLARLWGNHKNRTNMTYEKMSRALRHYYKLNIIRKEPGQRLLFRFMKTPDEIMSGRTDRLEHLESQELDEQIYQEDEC
# Method in brief: as §1
sequence,measurement,setting,value
TGGCGA,binding signal,ELK1,"1.02 fold enrichment (6-mer frequency, TF over GST control)"
same,binding signal,GABPA,"1.01 fold enrichment (6-mer frequency, TF over GST control)"
same,binding signal,ERG,"1.02 fold enrichment (6-mer frequency, TF over GST control)"
same,binding signal,EHF,"1.01 fold enrichment (6-mer frequency, TF over GST control)"
same,binding signal,FEV,"1.02 fold enrichment (6-mer frequency, TF over GST control)"
same,binding signal,ETV5,"1.01 fold enrichment (6-mer frequency, TF over GST control)"
same,binding signal,ETS2,"1.06 fold enrichment (6-mer frequency, TF over GST control)"
same,binding signal,ETV7,"1.07 fold enrichment (6-mer frequency, TF over GST control)"
same,binding signal,ETV6,"1.03 fold enrichment (6-mer frequency, TF over GST control)"
